Test results: the supplement of paper PMC6555819

Legend:
Experiment in all cases: PBM binding z-score (relative to random genomic background probes); higher = stronger binding; sequences stand for … in GC…GCGATTGACAGCGTAGAATGAAGG
[1] = test system: FXR:RXRa (NR concentration 270 nM, RXRa partner concentration 90 nM)
Procedure, shortened: (§1)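 The probes on custom Agilent 4×180K protein-binding microarrays were double-stranded, with 34-nt variable regions bearing direct-repeat seeds, single-nucleotide variants, half-site ablations and random human genomic background sequences. Incubation lasted 1 h with ligand-free nuclear receptor dimers in PBS pH 7.4, 2% milk, 0.02% Triton X-100, 1 mM DTT, 0.2 mg/mL BSA and 0.4 mg/ml salmon testes DNA. Antibodies against each partner (one per run) detected bound dimers, and fluorescence scans were regression-normalized. Binding z-scores take the random background probes as reference.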

[2] = test system: LXRa:RXRa (NR concentration 270 nM, RXRa partner concentration 90 nM)
Procedure, shortened: as §1

[3] = test system: LXRa homodimer (NR concentration 270 nM)
Procedure, shortened: as §1

[4] = test system: LXRb:RXRa (NR concentration 270 nM, RXRa partner concentration 90 nM)
Procedure, shortened: as §1

[5] = test system: LXRb homodimer (NR concentration 270 nM)
Procedure, shortened: as §1

[6] = test system: PPARa:RXRa (NR concentration 270 nM, RXRa partner concentration 90 nM)
Procedure, shortened: as §1

[7] = test system: PPARg:RXRa (NR concentration 180 nM, RXRa partner concentration 90 nM)
Procedure, shortened: as §1

[8] = test system: PPARg:RXRa 270nM:90nM, anti-RXR (NR concentration 270 nM, RXRa partner concentration 90 nM)
Procedure, shortened: as §1

[9] = test system: PPARg:RXRa 30nM:10nM, anti-RXR (NR concentration 30 nM, RXRa partner concentration 10 nM)
Procedure, shortened: as §1

[10] = test system: PPARg:RXRa 90nM:30nM, anti-RXR (NR concentration 90 nM, RXRa partner concentration 30 nM)
Procedure, shortened: as §1

Row | Sequence | PBM binding z-score [1] | PBM binding z-score [2] | PBM binding z-score [3] | PBM binding z-score [4] | PBM binding z-score [5] | PBM binding z-score [6] | PBM binding z-score [7] | PBM binding z-score [8] | PBM binding z-score [9] | PBM binding z-score [10]
1 | GCTAGCAGGCCATTTCGGTCACTCAATGACGGGC | -0.325 | -0.482 | -0.0904 | -0.799 | -0.792 | -0.343 | 0.224 | -0.461 | -0.633 | -0.697
2 | CGTCCAAGGTCTATGCTAGGTCAGTGAAAGCATT | 0.1 | 5.48 | 0.995 | 2.27 | -0.26 | 0.535 | -0.39 | -0.288 | -0.641 | -0.388
3 | TCTAGATGGTCACGGAGGTCACACACGACGGGTA | 3.7 | 3.91 | 2.8 | 3.49 | 0.481 | 4.04 | 3.59 | 4.36 | 3.7 | 4.04
4 | TGTCATAGTTCAAAGGTAACGTAAGTATCCACAC | 4.03 | 4.22 | 1.04 | 2.89 | 0.786 | 4.17 | 5.59 | 5.56 | 2.89 | 4.8
5 | ATTTCTAGGTAAGACTCAGTTCAGTGAAGAACGC | 0.897 | 0.946 | 0.909 | 0.543 | 1.31 | 0.972 | 0.289 | 0.947 | 0.807 | 0.822
6 | TTACCGAGGTGAGCTGAGGTCGTTGATCCAACTC | 1.71 | 1.73 | -0.575 | 1.16 | -0.881 | 2.03 | 0.345 | 0.915 | -0.318 | 0.221
7 | GGAACGAGGGCAAGTTGATACCAGAGTTTGATGG | 1.04 | 0.448 | -0.0805 | 0.373 | 0.0862 | 1.58 | 1.31 | 1.19 | 0.0746 | 0.594
8 | TCCGCTAGGTCAACGATGGTCAGCTAATCTGCTA | 2.89 | 2.67 | 0.0246 | 1.54 | -0.303 | 3.09 | 2 | 2.53 | 1.82 | 2.22
9 | TCTGCTAGGTCACCGATGGTCAGCTAATCTGCTA | 3.75 | 3.3 | -0.47 | 2.07 | -0.343 | 3.82 | 3.64 | 4.04 | 2.09 | 3.11
10 | GGAACGAGAGCAAGTTGATAGCAGAGTTTGATGG | -0.63 | -0.766 | -0.719 | -0.852 | -1.03 | -0.523 | 0.39 | -0.573 | -0.225 | -0.721
11 | GCAGACTGGTGAAACGCAGGTAACTCAGGGTGGC | -0.987 | -0.932 | -0.841 | -1.19 | -1.45 | -1.12 | -0.00355 | -0.98 | -0.852 | -1.12
12 | GTACCAAGGTGAATCGGTCGTTGATGAGTAGGCG | 0.346 | 0.0414 | -0.326 | -0.181 | -0.693 | 1.05 | 0.567 | 0.624 | -0.427 | 0.0488
13 | GCTAGTTGGTCAGTAAAAGGTCACACAACGGTCG | 3.52 | 4.37 | 4.08 | 4.15 | 0.685 | 4.73 | 3.31 | 4.38 | 2.61 | 4.66
14 | ACTATTACTTGAGACGAGGGCAACCGATAGGTTG | 0.529 | 0.528 | 0.422 | 0.481 | 1.02 | 0.44 | 0.912 | 0.46 | 0.448 | 0.266
15 | GCGCGGAGGACAAGGTCAGAGCTTTGTCCGTAGA | 1.64 | 1.37 | -0.378 | 1.01 | -1.25 | 2.27 | 0.135 | 1.16 | -0.943 | 0.36
16 | ATCTCTAGGTAAGAGTTCAGTGAATCCCGAGGAT | 0.291 | 1.13 | 0.982 | 0.873 | 0.69 | 3.22 | 5.23 | 6.11 | 4.98 | 6.44
17 | TCATATAGGTAAAAGGTGAAAGTAGGTGTGGTAA | 2.28 | 2.13 | 0.449 | 2.3 | 0.226 | 5.4 | 9.14 | 8.72 | 8.11 | 9.43
18 | CCTGCTAGGTCATGGTCAGCTTATCTACAGTATG | 3.54 | 2.53 | 0.0847 | 1.71 | -0.512 | 3.19 | 2.2 | 2.64 | 0.566 | 1.77
19 | TCTCGGAGGACACGAAGGTCATAGCTTTCCAGAG | 2.87 | 2.73 | 1.72 | 2.61 | -0.514 | 3.18 | 1.09 | 2.57 | 2.55 | 2.54
20 | GCTATTAGTTGAAAGGGCAACCGCATGATTCTCG | 0.581 | 0.701 | 0.377 | 0.909 | -0.00487 | 2.31 | 2.89 | 4.29 | 2.56 | 4.39
21 | TACACAGGGTCAAAGGCCAGAGTACGAATGTCGA | 6.94 | 5.94 | 1.96 | 4.44 | 1.69 | 5.95 | 7.46 | 7.03 | 4.73 | 6.42
22 | GCATATAGGTAATACAATGTGAAAGTCCGATTGT | 0.12 | -0.102 | 0.125 | -0.0369 | -0.0471 | 0.701 | 1.29 | 0.561 | 0.448 | 0.672
23 | GCAGACAGGTGAAACGCAGGTAACTCGGGGTGGC | -0.13 | 0.49 | -0.695 | 0.134 | -0.553 | 0.89 | 0.313 | 0.104 | -0.699 | -0.194
24 | GGAACGAGGGCATTCGTGTTGATAGCATGGCGAT | 0.778 | 0.372 | -0.449 | 0.152 | -0.674 | 1.39 | 0.763 | 0.768 | -0.395 | 0.413
